Source: publication PMC4336329 (PLoS ONE, 2015)
Hit rate of the full screen: of about 310,000 compounds, about 14,000 (4.5%) showed an effect of 50% or more. Effects have a minus sign here. For the sample, strong results were picked, then their nearest neighbours and some compounds at random.

target: human ether-à-go-go-related gene (hERG) potassium channel (human, UniProt Q12809); experiment: primary screen, population patch clamp on CHO cells stably expressing hERG; higher = less effect of the substance
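Also: peak tail current of the secondary pulse compared with the same well before compound.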

Sequence of human ether-à-go-go-related gene (hERG) potassium channel (Q12809 whole entry, looked up): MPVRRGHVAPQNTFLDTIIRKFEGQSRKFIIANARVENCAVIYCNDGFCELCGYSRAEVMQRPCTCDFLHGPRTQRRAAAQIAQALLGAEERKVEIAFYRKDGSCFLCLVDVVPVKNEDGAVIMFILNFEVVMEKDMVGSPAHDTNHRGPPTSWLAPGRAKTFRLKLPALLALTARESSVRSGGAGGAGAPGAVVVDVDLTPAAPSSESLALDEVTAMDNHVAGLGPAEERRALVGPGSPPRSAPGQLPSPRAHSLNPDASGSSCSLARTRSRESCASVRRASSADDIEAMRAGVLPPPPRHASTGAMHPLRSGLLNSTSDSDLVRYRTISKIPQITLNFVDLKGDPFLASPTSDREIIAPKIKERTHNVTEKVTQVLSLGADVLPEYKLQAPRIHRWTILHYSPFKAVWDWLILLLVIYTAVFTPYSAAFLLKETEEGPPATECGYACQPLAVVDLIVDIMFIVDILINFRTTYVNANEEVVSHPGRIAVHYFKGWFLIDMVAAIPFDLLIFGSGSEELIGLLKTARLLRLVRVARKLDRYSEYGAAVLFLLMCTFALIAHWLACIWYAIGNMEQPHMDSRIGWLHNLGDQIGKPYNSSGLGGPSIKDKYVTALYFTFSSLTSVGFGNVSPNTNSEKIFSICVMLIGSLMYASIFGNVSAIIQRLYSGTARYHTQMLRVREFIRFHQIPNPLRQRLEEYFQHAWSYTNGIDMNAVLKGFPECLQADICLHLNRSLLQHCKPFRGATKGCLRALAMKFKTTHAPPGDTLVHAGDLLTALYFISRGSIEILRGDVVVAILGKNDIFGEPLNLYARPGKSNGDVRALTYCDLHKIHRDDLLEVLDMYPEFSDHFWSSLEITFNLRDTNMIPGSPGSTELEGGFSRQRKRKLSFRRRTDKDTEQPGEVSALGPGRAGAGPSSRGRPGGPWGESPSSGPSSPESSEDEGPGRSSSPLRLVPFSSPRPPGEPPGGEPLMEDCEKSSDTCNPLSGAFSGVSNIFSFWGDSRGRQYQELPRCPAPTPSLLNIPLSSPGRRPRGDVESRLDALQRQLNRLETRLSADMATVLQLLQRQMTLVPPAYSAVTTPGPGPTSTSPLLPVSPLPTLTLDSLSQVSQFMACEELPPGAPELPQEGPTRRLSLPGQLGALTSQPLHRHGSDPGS

SMILES	hERG current change (%, negative = inhibition) at 10uM
CC(C)Cc1n[nH]c(=O)[nH]1	-6.31%
COc1ccc(CCn2c(=N)c(C(=O)NCCN3CCOCC3)cc3c(=O)n4cccc(C)c4nc32)cc1OC	-97.8%
Cc1cc(NCc2ccccc2)nc2ccccc12	-50.9%
COc1ccccc1/C=C/C1=NC(=C\C=C/c2ccccc2)/C(=O)O1	3.98%
CC1Cc2ccccc2N1C(=O)COC(=O)C1(c2ccccc2F)CCCC1 (stereo not shown)	-5.21%
CCS(=O)(=O)Nc1cccc(C2=NN(S(C)(=O)=O)C(c3ccccc3)C2)c1 (stereo not shown)	-14.6%
C(=N\N=C\c1cccs1)/c1cccs1	-2.57%
O=C(CN1CCN(S(=O)(=O)c2ccc(Br)cc2)CC1)N/N=C/c1ccc(Br)s1	-17.6%
COC(=O)N1C(=O)[C@](c2ccccc2)(C(C)C)N1C(=O)OC	12.2%
Cc1ccc2c(c1)C1CN(C)CCC1N2C(=O)c1ccccc1NS(=O)(=O)c1cccc(C(F)(F)F)c1.Cl (stereo not shown)	-48.5%
COc1cccc(C(=O)Nc2cc(=O)n(C)c(=O)n2C)c1OC	13.1%
c1csc(-c2nc(NCCCN3CCOCC3)c3ccccc3n2)c1	-50.7%
COc1ccc2c(c1)c(CC(=O)Nc1cccc(S(N)(=O)=O)c1)c(C)n2C(=O)c1ccc(Cl)cc1	1.02%
CS(=O)(=O)Nc1cccc(C2=NN(C(=O)c3cccc(F)c3)C(c3cccs3)C2)c1 (stereo not shown)	3.75%
CCCC[N+]12CCC(CC1)C(Cc1ccccc1)C2.[Br-] (stereo not shown)	21.9%
CCOC(=O)N1CCN(c2nnnn2-c2ccccc2)CC1	-0.913%
CCCN1C(=O)/C(=c2\sc3nc(=O)c(Cc4ccc(C)cc4)nn3c2=O)c2ccccc21	21.2%
N#CCCN1CCN(S(=O)(=O)c2ccc(C#N)cc2)CC1	-10.6%
O=C(Nc1ccccc1)c1cccc(S(=O)(=O)N2CCCCC2)c1	0.607%
Cc1cc(OCC(=O)NC(C)(C)C)ccc1Cl	7.04%
C/C=C(\C)C(=O)OC1c2c(ccc3ccc(=O)oc23)OC(C)(C)C1OC(C)=O (stereo not shown)	-72.5%

SMILES	hERG current change (%, negative = inhibition) at 10uM
Cc1c(Cl)cccc1NC(=S)N(CCCN1CCOCC1)Cc1cccs1	-26.5%
COc1cc(C(=O)N2CCN(c3ccccc3O)CC2)ccc1OCC(=O)N1CCOCC1	3.06%
Cc1ccc2nc(SCC(=O)N/N=C/c3ccco3)cc(C)c2c1	10.4%
Cc1cc(S(=O)(=O)N2CCc3ccccc3C2)ccc1F	7.2%
CC(C)(C)c1cc(CN2CCC(O)CC2)cc(C(C)(C)C)c1O	-70.1%
Cc1cccc(C(=O)N2CCN(CCNC(=O)C(=O)Nc3ccc(F)cc3)CC2)c1	-38.8%
CN(C)CCCn1c(=O)n(Cc2ccccc2)c(=O)c2c3c(sc21)CCCCC3	-58.9%
COc1ccc(C(=O)N=C2SC3CS(=O)(=O)CC3N2c2ccccc2)cc1OC (stereo not shown)	11%
CNc1c([N+](=O)[O-])cnn1-c1ccccn1	-15.5%
O=C(COc1ccccc1-c1ccccc1)N/N=C/c1ccncc1	-26.2%
Cn1c(=O)c2c(nc(OCc3cccnc3)n2Cc2ccccc2)n(C)c1=O	-32.8%
CCc1cccc(C)c1NC(=S)NCC(c1cccnc1)N(C)C (stereo not shown)	5.1%
CSc1ccc(CN(C)C(=O)CNC(=O)CNS(=O)(=O)c2ccc(C)c(C)c2)cc1	-24.1%
CC(C)CCN1CCN(Cc2cccs2)CC1CCO (stereo not shown)	-10.7%
COc1ccc(OC)c(/C=C(\C)C(=O)c2c(C)cc(C)[nH]c2=O)c1	7.34%
CCOC(=O)c1ccc(S(=O)(=O)NCCN(CC)CC)cc1.Cl	11.4%
O=C(NC1CCN(Cc2ccc(F)cc2)CC1)c1ccccc1	-50.2%
OCC[C@H]1C[C@H](O)[C@@H](O)[C@@]2(OCc3ccccc32)O1	8.35%
O=C(CCCn1c(=O)c2ccccc2n(Cc2ccccc2)c1=O)NCc1ccco1	-7.47%
Cc1c(Cl)cccc1NC(=O)c1cc(-c2ccco2)on1	-0.802%
O=C(CCn1cccn1)N1CCCC(N2CCN(c3cccc(C(F)(F)F)c3)CC2)C1 (stereo not shown)	-53.6%

SMILES	hERG current change (%, negative = inhibition) at 10uM
COc1ccc(OC)c(-c2csc(NC(=O)Cc3ccccc3OC)n2)c1	-0.305%
CCOC(=O)c1nnn2c1nc(N1CCOCC1)c1ccccc12	-20.4%
O=C(Cc1cccs1)Nc1ccccc1-c1nc2ccccc2[nH]1	19.7%
O=C(CN1C(=O)CSC1=O)c1ccccc1	1.83%
CC1(C)CC(=O)C(C=NCC2CCN(C(=S)Nc3ccccc3)CC2)=C(O)C1	-3.98%
CCc1ccc2[nH]c(=O)c(CN(CCN(CC)CC)C(=O)Nc3ccccc3OC)cc2c1	-76.5%
CSc1cccc(CN2CCC(n3nccc3NC(=O)C3CC3)CC2)c1	-51.4%
O=[N+]([O-])c1ccccc1S(=O)(=O)Oc1ccc(C(=S)N2CCOCC2)cc1	-75%
Cc1c(C(=O)N2CCN(C(=O)c3ccco3)CC2)sc2nc(-c3ccc(F)cc3)cn12	-76.9%
CC(C)n1cc(CN2CCC(C(=O)Nc3ccc(Oc4ccccc4F)cc3)CC2)cn1	-76.1%
COc1ccc(-c2nc(CN3CCN(c4cc(C)nc(C)c4)CC3)c(C)o2)c2ccccc12	-73.6%
O=C(CN1C(=O)NC(Cc2c[nH]c3ccccc23)C1=O)Nc1ccccc1Br (stereo not shown)	-15.4%
Cc1ccc(S(=O)(=O)Nc2ccc(-c3nnc(SCC#N)n3C)cc2)cc1	-11.3%
CCCN1CCC(=O)N(CCOc2ccccc2)CC1	-6.3%
COc1ccc(NC(=S)NC2CC3CCCC(C2)N3C2CC2)cc1 (stereo not shown)	-41.3%
N#Cc1cc2c(=O)n3ccccc3nc2n(Cc2cccnc2)c1=O	-21%
CCOC(=O)c1[nH]c2ccc(OC)cc2c1NC(=O)CCN1CCCC(C)C1 (stereo not shown)	-36.9%
Cc1cc(C(=O)COC(=O)c2cccn2C)c(C)n1Cc1ccco1	21.4%
O=C(NC1CCS(=O)(=O)C1)c1ccc(S(=O)(=O)N2CCCC2)cc1 (stereo not shown)	9.83%
Cc1ccc(S(=O)(=O)N2CCN(C(=O)c3ccc(Br)o3)CC2)c(C)c1	-55%
COCCSc1ccccc1C(=O)Nc1nccs1	-2.77%

SMILES	hERG current change (%, negative = inhibition) at 10uM
Cc1cccc(OCC(=O)OCC(=O)c2c(N)n(C)c(=O)n(C)c2=O)c1	-13.1%
Cc1ccc(NC(=O)C(=O)NCCN2CCN(S(C)(=O)=O)CC2)cc1C	0.0768%
CC(C)C(NC(=O)C1CCC(C(C)(C)C)CC1)C(=O)NCCc1ccc(S(N)(=O)=O)cc1 (stereo not shown)	14.1%
O=C(CN1CCCCC1)Nc1ccc(NC(=O)c2ccc(Cl)cc2)cc1Cl	13.7%
COc1cc2cccc(OC)c(=O)c2c(O)c1OC	-1.84%
C#CC[N+](C)(C)CC#Cc1ccccc1.[Br-]	13.3%
CCCOc1ccc(C(C)=O)cc1CC(C(N)=O)C(N)=O	14.9%
COc1cc(CNCc2ccccn2)ccc1OCc1ccccc1Cl.Cl	-58.3%
Cc1ncccc1C(=O)N1CCCC(C(=O)c2ccc3c4c(cccc24)CC3)C1 (stereo not shown)	-13.2%
CCN(CC)C(=N)/C(C#N)=N/Nc1ccccc1	-15.7%
CC(C)C[C@@H](CO)N1CCN(CC(C)C)CCC1=O	4.64%
COc1ccc(/C=C2\C(=O)c3ccccc3OC2c2ccccc2)cc1 (stereo not shown)	7.66%
CC(C)C(NC(=O)c1ccc(C(C)(C)C)cc1)C(=O)NC1=NCCS1 (stereo not shown)	-6.13%
CCc1cc(C(=O)NNC(=S)Nc2cccc(C)c2)cs1	3.09%
Cc1cc(C)n(CCN(C)C(=O)CCc2nnc(-c3ccc4c(c3)OCO4)o2)n1	-51.7%
Nc1nc(SCc2ccc(Cl)c(Cl)c2)n[nH]1	10.4%
CN1CCN(c2ccccc2NC(=O)c2ccc(-c3ccc(Cl)cc3Cl)o2)CC1	-3.82%
COc1cc(NC(=O)c2c(F)c(F)c(OC)c(F)c2F)ccc1NC(=O)c1cccs1	11.2%
CC(=O)Nc1ccc(CN2CCc3c([nH]c4ccccc34)C2c2ccccn2)cc1 (stereo not shown)	-38.5%
